The whole screen tested about 420,000 compounds, of which about 64,000 (15%) were called active. Not shown: some 27% with an inconclusive outcome. A selection follows. Unmarked numbers belong to inactive results. Calls follow the shape of the dose curve; as a rule, active = well fitted inhibition curve with a large enough effect; inconclusive = small, poorly fitted or top-dose-only effect; inactive = flat fitted curve, though single readings scatter.
experiment: qHTS for Inhibitors of human tyrosyl-DNA phosphodiesterase 1 (TDP1): qHTS in cells in absence of CPT; conditions: DT40 Tdp1-/- hTDP1 cells, no CPT, ATP luminescence, 48 h; activity change, negative = growth inhibition: at 46.2 µM (top of the series); also: nearly all actives have a fitted effect of over 55% in size
Method in brief: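 Growth kinetics read by CellTiter-Glo luminescence after ≥48 hr at 37 °C. Cells: DT40 Tdp1-/- stably carrying human TDP1, 400 per well, compound exposure in the absence of CPT (DMSO vehicle).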
% is scaled to controls: 0 for no effect and ±100 for the full control effect; potency is read from the fitted curve at half-maximal effect.

Compound	activity change, negative = growth inhibition	Potency
CN(Cc1ccccc1)CC(O)COc1ccc(CNCc2cc3ccccc3s2)cc1 (configuration not stated)	–	29.1 µM (active)
CCOc1ccccc1/C=c1\sc2nc(-c3ccco3)nn2c1=O	-27.5%	–
CCN(CC(=O)NCc1ccc(F)cc1)S(=O)(=O)c1ccc(Cl)s1	-10.1%	–
COc1ccc(-n2nc3c(c2NC(=O)c2ccc(N4C(=O)CCC4=O)cc2)CSC3)cc1	-4.48%	–
CCC1Nc2ncnc(N3CCN(c4ccccc4)CC3)c2N(Cc2ccc(Cl)cc2)C1=O (configuration not stated)	–	20.6 µM (active)
O=C(c1ccc2c(c1)C(=O)N(Cc1ccncc1)C2=O)N1CCN(S(=O)(=O)c2ccc(OC(F)(F)F)cc2)CC1	-20%	–
CCCc1cc(=O)[nH]c(SCc2cc(=O)oc3c(C)c(C)ccc23)n1	-12.2%	–
CCCC1(C(=O)OC)NC(c2ccco2)C2C(=O)N(C)C(=O)C21 (configuration not stated)	10.1%	–
CCOc1ccc(-c2nc(C)sc2CC(=O)O)cc1	-5.66%	–
COc1ccc(C(C(=O)NCC2CCCO2)N(C(=O)Cn2nnc3ccccc32)c2ccc(NC(C)=O)cc2)cc1OC (configuration not stated)	-15.5%	–
CNc1nccc(-c2ccc(Cl)cc2)c1C#N	-11.7%	–
CN(C(=O)CN1CCN(c2cc(-c3ccc(OCc4ccccc4)cc3)ncn2)CC1)c1ccccc1	–	18.4 µM (active)
CCOC(=O)N1CCN(C(=O)COc2ccc(Br)cc2)CC1	-25.8%	–
COc1cccc(Oc2ccc(N)cc2)c1	4.38%	–
Cc1noc(C)c1S(=O)(=O)NCCc1ccc(S(N)(=O)=O)cc1	-8.65%	–
CC1CCCN(S(=O)(=O)c2ccc(-c3ccc(=O)[nH]n3)o2)C1 (configuration not stated)	-8.44%	–
CN(Cc1ccccc1F)C(=O)C(Cc1ccccc1)NC(=O)c1ccccc1 (configuration not stated)	–	16.4 µM (active)
CCN(CC)C(=O)C1=C(C)N(Cc2ccccc2)C(=O)C(CC(=O)NC(c2ccccc2)c2ccccc2)C1 (configuration not stated)	–	18.4 µM (active)
O=C(Cn1ncn2nc(-c3cccs3)cc2c1=O)NCc1cccc(Br)c1	-23.6%	–
Cc1ccc(S(=O)(=O)N2CCCCC2)cc1NC(=O)[C@@H]1CCCN1C(=O)c1cccs1	14.1%	–
O=C(O)c1cc(S(=O)(=O)Nc2ccc3cn[nH]c3c2)ccc1Br	7.47%	–

Compound	activity change, negative = growth inhibition	Potency
COC(=O)c1cccc(C(=O)N2CCC(CCC(=O)NCc3ccc(F)cc3)CC2)c1	-6.05%	–
Cc1noc(C)c1NC(=O)N(C)C[C@@H]1Oc2cc(Br)ccc2S(=O)(=O)N([C@@H](C)CO)C[C@H]1C	-2.38%	–
CN(C(=O)c1cccc(NC(=O)Cc2ccc(NC(=O)C3CCCN(C(=O)C4CCCC4)C3)cc2)c1)C1CCC1 (configuration not stated)	–	20.6 µM (active)
O=c1c(-c2cccs2)nc2cnc(Oc3ccccc3)nc2n1-c1ccccc1	-6.07%	–
CC(C)(C)C(=O)Nc1c(Br)c(C2CC2)nn1-c1ccccc1	-3.93%	–
NC1=NC(=O)C2(COC(c3ccccc3Cl)OC2)S1 (configuration not stated)	0.828%	–
CCOc1ccc(S(=O)(=O)N2CCC(c3ccccc3)CC2)cc1C(=O)O	9.36%	–
COc1ccc(CN2CCc3nc(Nc4ccccc4)ncc3C2)c(OC)c1OC	–	20.6 µM (active)
Nc1ncnc(Nc2cccc(Cl)c2Cl)n1	24.3%	–
Cc1ccc2c(O)c(Cc3ccccc3)c(=O)[nH]c2n1	–	inactive
CCOC(=O)CC1(NC(=O)c2cc(COc3cncc(Cl)c3)on2)CCCCC1	–	20.6 µM (active)
CCSc1nc(O)c(C(c2cccc(OC)c2)c2c(O)nc(SCC)[nH]c2=O)c(=O)[nH]1	-1.04%	–
Nc1c(C(=O)OCC(=O)Nc2ccc(OC(F)F)cc2)[nH]c(=O)[nH]c1=O	2.04%	–
Cc1ccn(CC(=O)N2N=C(C(F)F)CC2(O)C(F)F)n1 (configuration not stated)	-0.589%	–
O=C(O)c1ccc2c(c1)N(Cc1ccc(F)cc1)C(=O)c1ccccc1S2=O (configuration not stated)	–	14.6 µM (active)
CCC(C)CCN1CCN=C1N(C)C (configuration not stated)	-17.4%	–
C#CCN1CC(C)/C(=N/O)CC1C (configuration not stated)	-36%	–
CCCCn1c(N)c(N(CCOC)C(=O)c2sc3ccccc3c2Cl)c(=O)[nH]c1=O	2.54%	–
Cc1ccccc1-c1nc(N(C)Cc2ccco2)c2ccccc2n1	-43.2%	–
COc1ccccc1-c1nc(NCCNC(C)=O)c2ccccc2n1	15.7%	–
CNc1nc(=O)n(C2CCCO2)cc1C (configuration not stated)	-0.128%	–

Compound	activity change, negative = growth inhibition	Potency
Cc1ccc(NC(=O)OCc2cncs2)cc1	-3.53%	–
CC(C)C[C@H]1CNC(=O)C(=O)N1C[C@@H]1CCCN1C[C@H](Cc1ccccc1)N1C[C@H](CC(C)C)N(CC2CCCCCC2)C(=O)C1=O	-20.9%	–
CC(=O)Nc1ccc(N2C(=O)C3C4CC(=O)C(c5ccccc54)C3C2=O)cc1 (configuration not stated)	-3.56%	–
Cc1ccccc1N/N=C/c1ccc(N2CCOCC2)cc1	-13.9%	–
CC(C)C(NC(=O)c1c(F)cccc1F)C(=O)NCc1ccncc1 (configuration not stated)	-15.1%	–
Cc1cccc(CNC(=O)c2cnn(-c3nccc(-c4ccccc4F)n3)c2C2CC2)n1	1.08%	–
O=C(c1cccc(Br)c1)N1CCN(C2=NS(=O)(=O)c3ccccc32)CC1	-10.2%	–
Cc1cc(C)cc(OCC(=O)Nc2ccc(S(=O)(=O)Nc3ccccn3)cc2)c1	-19.5%	–
COc1ccccc1NS(=O)(=O)c1ccc(C(=O)N2CCN(c3ccccc3O)CC2)cc1	–	16.4 µM (active)
CN(C)c1nc(Nc2ccc(Cl)c(Cl)c2)nc(N(C)C)n1	–	10.3 µM (active)
CN1CCN(c2ccc(NC(=O)c3ccc4c(c3)[nH]c(=O)n4Cc3ccc(F)cc3)cc2)CC1	–	29.1 µM (active)
COc1ccc(CNC(=O)c2ccc3c(c2)nc2n3CCOC2)c(OC)c1	-1.39%	–
CN1CCN(CCNC(=O)Nc2ccccc2[N+](=O)[O-])CC1	1.69%	–
O=C1OC(Cc2ccccc2)C(c2ccccc2)C1=O (configuration not stated)	-11.7%	–
CCN(CC)C(=O)c1nc[nH]c1C(=O)N(C)Cc1ccccc1	1.62%	–
Cc1ccc(/C=N/NC(=O)C2=NNC(c3ccccc3)(c3ccccc3)C2)c(O)c1	–	4.11 µM (active)
CCCC(=O)n1nc(NCc2ccc(OC)cc2)nc1NCc1ccc(OC)cc1	-12%	–
O=C1CCCc2c1[nH]c1ccc(Br)cc21	-12.7%	–
Cc1cc(OC(=O)c2ccc(Cl)cc2)cc(=O)n1C	-48.6%	–
COC(=O)[C@@H]1CC(O)CN1C(=O)C12CC3CC(CC(C3)C1)C2 (some centres not stated)	-4.84%	–

Source: PubChem BioAssay AID686978 (National Center for Advancing Translational Sciences (NCATS), 2013)
